PHOSPHO1 block: blocks human PHOSPHO1 phosphatase activity; Q8TCT1; inhibition, % at 13.3 µM; recombinant PHOSPHO1, absorbance phosphatase assay; 290,000 compounds, 1.1% hits; in the data active means inhibition above about 60%
Target sequence (Q8TCT1 whole entry, looked up): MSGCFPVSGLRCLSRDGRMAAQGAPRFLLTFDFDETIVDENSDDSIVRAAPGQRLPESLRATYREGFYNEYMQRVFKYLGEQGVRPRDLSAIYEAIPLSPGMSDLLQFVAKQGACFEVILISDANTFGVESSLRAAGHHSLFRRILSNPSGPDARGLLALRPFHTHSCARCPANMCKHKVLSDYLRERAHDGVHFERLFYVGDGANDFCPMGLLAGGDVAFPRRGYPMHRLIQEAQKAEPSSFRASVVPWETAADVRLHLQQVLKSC
ALR H2O2 inh: human ALR oxidase inhibition via reduced H2O2; purified ALR, DTT oxidation, H2O2 HRP-luminol luminescence; 290,000 compounds, 3.8% hits; inhibition, % (concentration not given with the values);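 active means mean replicate inhibition above about 79%, with every replicate also reaching it, limit read from the data; inconclusive means only one of the two criteria met; inactive means mean below limit and not every replicate reaching it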
Target sequence (P55789 whole entry, looked up): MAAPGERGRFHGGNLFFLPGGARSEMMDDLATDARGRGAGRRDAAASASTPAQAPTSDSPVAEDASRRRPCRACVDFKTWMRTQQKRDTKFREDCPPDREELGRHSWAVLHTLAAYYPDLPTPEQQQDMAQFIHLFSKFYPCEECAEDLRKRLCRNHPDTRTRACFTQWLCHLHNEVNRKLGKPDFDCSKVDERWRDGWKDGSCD
PfM18AAP inh: PfM18AAP enzyme inhibition; recombinant PfM18AAP, H-Glu-NHMec fluorogenic cleavage; inhibition, % at 7.35 µM; 290,000 compounds, 1.2% hits; AID 1822;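 active means inhibition above the campaign mean inhibition over all tested compounds plus 3 SD, cut at about 28% in these data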;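 further: 0% = plate median of test compound wells and 100% = 2 mM ZnCl2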
PfGluPho inh: PfG6PD (Plasmodium falciparum) enzyme inhibition; inhibition, % at 20 µM; PfGluPho enzyme, NADPH resazurin-diaphorase fluorescence; 350,000 compounds, 0.78% hits;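 active means inhibition reaching at least a set limit at 20 µM in the primary screen, cut at about 59% in these data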;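 further: 0% = DMSO wells with substrate and 100% = DMSO wells lacking glucose-6-phosphate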
H9c2 protect: protects H9c2 cardiomyocytes from peroxide injury; H2O2 injury protection, ATPLite, 2 h; 360,000 compounds, 0.63% hits; AID 588492; protection from H2O2 cell death, % at 20 µM;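 active means compounds giving at least 50% protection of heart cells from peroxide-induced death in the single-dose screen, raw or plate-pattern-corrected value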;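 further: 0% = DMSO wells with peroxide and 100% = DMSO wells without peroxide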
* = called active by the depositor; ? = inconclusive; . = no result given. In the library only some 5.6% were active in any assay of this set; here they are far more common.

SMILES	PHOSPHO1 block	ALR H2O2 inh	PfM18AAP inh	PfGluPho inh	H9c2 protect
CC(=O)c1ccc(-c2cnc3c(NC=O)cc(-c4cccc(C(=O)N(C)C)c4)cn23)cc1	.	.	.	.	76*
CCCCC(=O)Nc1nc(C)c(-c2csc(Nc3cc(Cl)ccc3OC)n2)s1	99*	-2	2	-5	-5
CCCN(CC(=O)Nc1ccccc1OC)C(=O)c1ccc2c(c1)NC(=O)C(C)S2 (configuration not stated)	.	-7	.	16	-1
COc1ccc2cc(C(c3nnnn3CCc3ccccc3)N3CCCC(C)C3)c(=O)[nH]c2c1 (configuration not stated)	82*	-7	5	34	3
CCCCNC(=O)C1(C)CCN1C(=O)c1cccc(OC(F)(F)F)c1 (configuration not stated)	.	.	.	.	5
CC(C)(C)c1ccc(OCC(=O)Nc2ccc3c4c(cccc24)C(=O)NC3=O)cc1	41	.	-6	-1	60*
Clc1cccc(Cl)c1CSc1nnc(/C=C/c2ccccc2)o1	66*	-18	-28	17	-15
COc1ccc(NC(=O)CSc2nc3c(c(-c4cccs4)c2C#N)CN(C)CC3)cc1OC	12	99*	-11	43	10
Cc1ccc(NC(=O)CSc2nc3ccc(Nc4nc(N5CCOCC5)nc(N5CCOCC5)n4)cc3s2)cc1	3	-5	-6	-10	-7
CCOC(=O)Cc1csc(NC(=O)Cc2ccc([N+](=O)[O-])cc2)n1	-12	98*	2	-9	5
COc1ccc(CNC[C@H]2O[C@@H](n3cnc4c(N)ncnc43)[C@H](O)[C@@H]2O)cc1OC	.	3	.	-23	-7
Cc1ccccc1OCC(=O)NNC(=S)NC(=O)c1ccco1	99*	98*	10	-14	1
COc1ccc(CN2C(=O)[C@@H]3C(c4ccc(F)cc4)=NO[C@@H]3C2=O)cc1	-3	99*	-6	9	-2
CN1CCN(NC(=O)CN2C(=O)/C(=C/c3ccccc3Cl)SC2=S)CC1	-3	99*	10	-15	6
CCC(c1nnc(SCC(=O)NCCc2ccc(Cl)cc2Cl)o1)N(C)C (configuration not stated)	67*	42	2	23	-7
COc1ccccc1NCCC(=O)OCC(=O)NC1CCCCC1	4	99*	23	-5	1
O=C(CN1CCN(c2ccccc2O)CC1)Nc1ccc2c(c1)OCCCO2	.	100*	.	14	5
O=c1cc(C(F)(F)F)nc(SC/C=C/c2ccccc2)[nH]1	18	78*	-11	-9	-12
CC1CCN(C(=O)CSc2ccc(-c3cccnc3)nn2)CC1	38	-1	-9	-5	8
OCc1csc(=Nc2ccccc2)n1-c1ccccc1	8	99*	2	-10	2
Cc1cc(C(=O)CSc2nc3ccc(Cl)cc3[nH]2)c(C)n1C	86*	-2	14	36	4
Cc1cc(C)cc(-n2c(SCC(=O)NCc3ccc4c(c3)OCO4)nc3ccccc3c2=O)c1	-4	0	5	5	0
c1ccc2[nH]c(SCc3cn4cccnc4n3)nc2c1	-27	99*	-6	15	-3
COc1cc(NC(=O)c2cccc3c(-c4cnn(C)c4)coc23)cc(OC)c1OC	.	.	.	.	64*
COc1nc(NCCN2CCOCC2)nc(Nc2ccccc2)n1	-40	-6	-5	2	1
SMILES	PHOSPHO1 block	ALR H2O2 inh	PfM18AAP inh	PfGluPho inh	H9c2 protect
C[C@@H]1CN([C@H](C)CO)C(=O)c2cc(C#CC(C)(C)O)cnc2O[C@@H]1CN(C)C(=O)C1CC1	.	.	.	16	0
O=C(CCn1c(=S)[nH]c2cc3c(cc2c1=O)OCO3)N1CCc2ccccc2C1	66*	18	8	.	.
CCOc1ccccc1C(=O)N1CCN=C1SCc1cccnc1	21	99*	8	-4	10
COC(=O)c1ccc(NC(=S)Nc2ccccn2)cc1	-12	1	7	-1	-6
CC1=CC(=O)c2ccccc2C1=O	-6	-75	7	21	-38
CN(C(=O)COC(=O)c1c2c(nc3ccccc13)/C(=C/c1cccc([N+](=O)[O-])c1)CCC2)C1CCS(=O)(=O)C1 (configuration not stated)	4	-13	-2	-2	12
COc1ccc(S(=O)(=O)N2CCOC2CNC(=O)C(=O)NCCCN2CCOCC2)cc1OC (configuration not stated)	4	.	-4	-8	-5
CCCOC(=O)C1=C(C)NC2=C(C(=O)CC(C)(C)C2)C1c1ccc(N(C)C)cc1 (configuration not stated)	-8	.	5	4	13
S=c1[nH]nc(-c2ccccn2)n1/N=C/c1cccc2ccccc12	78*	96*	3	22	-4
CC(C)N(Cc1ccccc1)C(=O)COC(=O)c1ccc(S(=O)(=O)N2CCOCC2)cc1	.	-9	.	-10	-3
CC(=O)N[C@@H](Cc1c[nH]c2ccccc12)C(=O)OCC(=O)Nc1ccc(Cl)c(S(=O)(=O)N(C)C)c1	28	52	7	-3	8
CC(C)(C)c1ccc2cc(F)cc(F)c2n1	.	.	.	.	3
COc1ccc(CNC(=O)C2CCN(S(=O)(=O)N3CCCC3)CC2)c(OC)c1	16	0	6	14	6
O=C(CS(=O)c1ccccc1[N+](=O)[O-])Oc1ccc(Br)cc1 (configuration not stated)	58	78*	4	-6	-6
Cc1ccn2c(NC3CCCC3)c(-c3ccccn3)nc2c1	-5	98*	-5	5	21
Cc1ccc(NC(=O)CN2C(=O)NC3(CCCCC3C)C2=O)cc1S(=O)(=O)N1CCOCC1 (configuration not stated)	.	.	.	3	5
COc1cccc(-c2cc3nc(C)cc(N4CCN(C(=O)c5ccoc5)CC4)n3n2)c1	.	.	.	16	32
N#C/C(=C\c1cccnc1)C(=O)Nc1cccc(Cl)c1	-8	88*	3	5	9
Cc1noc(C)c1S(=O)(=O)N(CC(=O)NCc1ccc2c(c1)OCO2)c1ccc(C(C)C)cc1	-7	95*	-1	13	-4
Cc1nc2ccc(S(=O)(=O)N(C)CC(=O)NCc3ccc4c(c3)OCO4)cc2s1	14	.	-2	-29	2
COc1ccc2cc(S(=O)(=O)n3cnc(C)c3)ccc2c1	28	98*	3	-1	-5
Oc1ccc(N2Cc3ccccc3C2)cc1	11	84*	5	6	2
CC(C)Oc1ccccc1C1(c2ccccc2)NC(=O)NC1=O (configuration not stated)	20	-7	-10	-12	1
CN(C)c1ccc(/C=C(\NC(=O)c2ccccc2)C(=O)NCCCn2ccnc2)cc1	28	99*	7	-5	8
CC1(C)CC(=O)C2=C(C1)Nc1ccccc1[S@]2=O	32	.	-8	-12	1
COc1ccc(/C=N/NC(=O)c2nc(-c3ccccc3)n(-c3ccccc3)n2)c(O)c1	14	0	1	-38	61*
CCOC(=O)C(=Cc1ccc2c(c1)OCO2)c1ccccc1	.	.	.	3	-8

High-throughput results from PubChem.
